Vaccinia Venus = inhibitors of vaccinia virus (Venus reporter). Vaccinia virus Venus reporter expression, fluorescence. Potency, µM (highest dose often 36.5 µM), for the others: at the top dose activity change, negative = inhibition, actives largely listed as inhibitors. 330,000 tested, 0.46% active; calls by dose curve; tested in A549 cells; further: potency means the concentration at half of the fitted maximal effect; nearly all actives have a fitted effect of over 30% in size
LASV entry inh = Lassa virus entry inhibition; Lassa virus pseudotype entry inhibition, cell reporter; Potency, µM (highest dose often 37.9 µM), inactives show at the top dose activity change, negative = inhibition, actives largely listed as inhibitors; 300,000 tested, 1.2% active; calls by dose curve; tested in HEK293 cells; further: potency means the concentration at half of the fitted maximal effect; nearly all actives have a fitted effect of over 50% in size
HCMV inh = human cytomegalovirus inhibition. HFF cells, HCMV-luciferase reporter, 72 h; hits give low values. activity change, negative = inhibition, % at 57.5 µM. 410,000 tested, 4.5% active; in the data active means activity change below about -60%; inconclusive means no clear call, values can overlap the other calls; inactive means above about -39%
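Compounds were evaluated in HFFs infected with an HCMV luciferase reporter virus (MOI 1 PFU/cell). Luciferase in lysates collected 72 h post infection served as the replication measure.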
Marburg entry inh = inhibitors of Marburg virus binding or cell entry | Marburg virus pseudotyped entry inhibition, cell reporter | Potency, µM (doses to about 37.8 µM), for inactives: at the highest dose activity change, negative = inhibition, hits mostly inhibitors | 300,000 tested, 1.8% active; calls by dose curve; tested in HEK293 cells; further: potency means the concentration at half of the fitted maximal effect
Vaccinia mCherry = inhibitors of vaccinia virus infection (mCherry reporter signal); Vaccinia virus mCherry reporter infection, fluorescence; 310,000 tested, 0.63% active; Potency, µM (highest dose often 36.5 µM), without a hit: at the top dose activity change, negative = inhibition, actives largely listed as inhibitors; calls by dose curve; tested in A549 cells; further: potency means the concentration at half of the fitted maximal effect; nearly all actives have a fitted effect of over 35% in size
FMDV antiviral = blocks foot and mouth disease virus; FMDV antiviral cell-based qHTS; Potency, µM (series often up to 57.9 µM), for inactives: at the highest dose activity change, negative = inhibition, actives largely listed as inhibitors; 410,000 tested, 1.2% active; calls by dose curve; tested in HEK293T cells; further: read-out not given here; potency means the concentration at half of the fitted maximal effect; nearly all actives have a fitted effect of over 45% in size
An asterisk follows results filed as active; i = inactive; ? = inconclusive; / = not tested or not shown; + = active, no number; [ ] = dose if it differs, or a comment. Sampled rows, rich in hits. Any-hit rate of the full collection: about 6.5%. On the % scale 0 is the no-effect control and ±100 the full control effect.

SMILES	Vaccinia Venus	LASV entry inh	HCMV inh	Marburg entry inh	Vaccinia mCherry	FMDV antiviral
Cc1cccc(-n2c(=O)c3c(c4cc(C)ccc4n3C)n(CC(=O)Nc3ccc(C)c(C)c3)c2=O)c1	?	?	2.7	/	?	-6.2%
Cc1cc(C(=O)NCc2nc(-c3ccccc3NC(=O)C3CCCO3)oc2C)nc(C)n1 (stereo unspecified)	-21.3%	/	/	/	-16.9%	-3.3%
CN(Cc1cccc(Cl)c1Cl)C(=O)c1ccccc1SCC(=O)N1CCCC1	-18.8%	-23.2%	-5.3	?	-22.8%	2.2%
O=C(NCCOc1ccccc1)C1Nc2ccc(C(F)(F)F)cc2C2c3ccccc3CC12 (stereo unspecified)	-28.6%	/	83.5	/	?	-19.4%
CN1CCN(S(=O)(=O)c2cc(C(F)(F)F)ccc2Cl)CC1	3.9%	18.9%	17.2	20.8%	-19.4%	-12.0%
COc1c(Cl)cc(Cl)cc1/C=N/NC(=O)c1nnn(-c2nonc2N)c1CN1CCC(C)CC1	-0.9%	0.9%[46.1 µM]	-7.7	-28.7%[46.1 µM]	i	-16.6%
CCOC(=O)c1ccc(NC(=O)CSc2ccc(-c3sc(C)nc3C)nn2)cc1	-18.4%	?	-1.9	/	i	-17.5%
Cc1ccc(NC(=O)CN2C(=O)COc3ccc(S(=O)(=O)N4CCCCC4)cc32)cc1N(C)C	-6.4%	18.6%[46.1 µM]	-36.5	/	-9.7%	-12.2%
CCc1ccc(/C=C2\SC(=S)N(CCCC(=O)N3CCCC3)C2=O)cc1	?	/	-99.0*	/	?	-3.9%
COc1ccccc1C(=O)N(Cc1cc2cc3c(cc2nc1N(C)C)OCO3)CC1CCCO1 (stereo unspecified)	-2.5%	/	/	/	-7.8%	10.7%
Fc1ccc(-c2noc3nc(NCC4CCCO4)ccc23)cc1 (stereo unspecified)	/	/	79.9	/	/	/
CCC(=O)Nc1cc(-c2nc3ccccc3s2)c(Cl)cc1Cl	-8.2%	-3.2%[46.1 µM]	-100.6*	-2.4%[46.1 µM]	-1.7%	1.7%
COc1ccccc1Nc1c2ccccc2nc2ccccc12	?	?	-98.7*	?	11.2µM*	?
Cc1ccccc1-c1nc(CN2CCC(C(=O)NCCc3ccccc3)CC2)c(C)o1	-7.1%	-23.1%[46.1 µM]	13.7	20.5%[46.1 µM]	-14.3%	-8.3%
COc1ccc(/C=N/NC(=S)Nc2ccccc2[N+](=O)[O-])cc1O	?	23.1µM*	-65.9*	?	-22.3%	-1.9%
Cc1ccc(Sc2nc(C)c([N+](=O)[O-])c(C)c2C#N)cc1	-9.7%	-1.3%	-69.7*	-5.0%[46.1 µM]	-13.6%	-26.5%
CN1CCN(C2Cc3ccccc3Sc3ccc(Cl)cc32)CC1 (stereo unspecified)	-29.2%	10.3µM*	-10.9	15.8µM*	?	?
CCc1ccccc1NC(=O)CN1CCN(C(=O)C(C)NC(=O)c2ccc(Cl)cc2)CC1 (stereo unspecified)	-7.2%	-13.7%	-27.6	-17.2%	-13.8%	-19.6%
NC(=O)c1cn(C2OC(CO)C(O)C2O)c2ncnc(N)c12 (stereo unspecified)	0.316µM*	0.291µM*	-97.1*	0.0731µM*	0.316µM*	?
COC(=O)c1ccccc1NCc1cc(=O)oc2cc(O)c(O)cc12	?	?	-0.5	?	7.08µM*	-9.2%
COC1=C[C@H](C(=O)N2CCCC2)[C@H](C)[C@@H](c2ccccc2)CC1=O	/	?	/	2.0%[14.2 µM]	/	/
C[C@@H](O)[C@H]1C(=O)N2C(C(=O)O)=C(SCCN=CN)C[C@H]12	/	4.4%	/	20.7%	/	/
CCN(CC(=O)NCc1ccc(Cl)cc1)C(=O)c1ccc2cc(OC)ccc2c1	-14.7%	?	-12.7	?	i	10.5%
CCOc1ccc(OCC(=O)Nc2ccc(S(N)(=O)=O)cc2)cc1	/	4.5%	?	?	/	-17.7%
O=C(NNC(=O)c1cccnc1SCc1cccc([N+](=O)[O-])c1)c1ccc(F)cc1	-15.4%	?	-91.6*	?	-10.3%	-12.2%
SMILES	Vaccinia Venus	LASV entry inh	HCMV inh	Marburg entry inh	Vaccinia mCherry	FMDV antiviral
CSc1ccc(/C=N/NC(=O)CNc2cccc3ccccc23)cc1	-14.1%	9.4%	2.2	?	-15.5%	-5.0%
CCc1ccc(NC(=O)c2ccc3c(=O)n4c(nc3c2)CCCCC4)cc1	-3.8%[7.34 µM]	/	-38.1	/	-6.2%[7.34 µM]	-32.8%
CC(C)/C=C1\CC/C(=C\c2cccnc2)C1=O	/	/	6.9	/	/	28.2µM*
Cc1cccc(N=Nc2ccc(O)c3ncccc23)c1	?	?	-102.2*	4.47µM*	14.1µM*	5.8%
CCOC(=O)Cc1csc(NC(=O)C2C3C=CC(C3)C2C(=O)O)n1 (stereo unspecified)	-11.2%	21.9%	-101.5*	7.3%[46.1 µM]	/	-2.6%
Oc1ccc(CN2CCCCC2)c2cccnc12	?	-64.8%	-68.4*	?	-34.5%	/
COc1ccc(-n2nnnc2S(=O)(=O)CC(=O)N2CCCCC2)cc1	?	/	/	/	12.6µM*	20µM*
Cn1c(CSc2nc3ccccc3n2C)nc2ccccc21	/	10.6%	-17.0	?	/	16.5%
Cn1nc(C(C)(C)C)cc1C(=O)N1CCCCC1c1cc(C(=O)Nc2ccc(F)c(Cl)c2)no1 (stereo unspecified)	?	/	?	/	-17.6%	25.1µM*
CCCCNc1cccc2c1S(=O)(=O)N[C@H](Cc1ccccc1)CO2	/	-4.4%[46.1 µM]	-9.9	/	/	/
O=C(/C=C/c1ccc(Cl)cc1)NCc1ccco1	?	6.51µM*	-64.2*	?	?	23.9%
CCN(CC)S(=O)(=O)c1cc(NC(=O)Cc2ccsc2)ccc1C	?	0.461µM*	-27.7	-16.7%	?	0.1%
Cc1nn(C)c(C(=O)NCc2ccc(Cl)cc2)c1Cl	-19.1%	-7.9%	-79.8*	?	-23.6%	?
CC(=O)c1ccc(N2CCN(C(=O)/C=C/c3ccc(S(=O)(=O)N4CCOCC4)cc3)CC2)cc1	-7.9%	?	-38.0	?	-7.0%	?
O=C(NCC1(N2CCOCC2)CCCCC1)c1cnn(-c2nccc(-c3ccco3)n2)c1C1CC1	-0.5%	/	/	/	-6.8%	3.4%
O=C(Nc1nccs1)NC1CCCCC1	/	1.5%	35.7	13.2%	/	32.7%
C[C@@H]1[C@H](c2ccccc2)OCCS(=O)(=O)N1Cc1ccccc1Br	-28.0%	/	/	/	-10.0%	/
CCOc1cc(Br)c(C=O)cc1OCC	3.6%	-11.8%	-91.8*	-17.5%[46.1 µM]	4.9%	-21.1%
COc1cccc(CNC(=O)c2c(OC)cc(=O)n3c2CCN(C(=O)C2CC=CCC2)CC3)c1 (stereo unspecified)	-9.8%	/	/	/	-16.0%	1.6%
CC(C)C12CN3CC(C(C)C)(CN(C1)C3c1ccc([N+](=O)[O-])o1)C2=O (stereo unspecified)	-7.5%	0.3%	-72.4*	-0.5%[46.1 µM]	i	12.6%
COc1ccc(CNC(=O)c2ccc3c(c2)N(Cc2ccccc2)CCS3)cc1	-13.5%	4.47µM*	-8.6	?	-12.3%	9.1%
CC(C)C(CCNCc1ccccn1)c1ccc(Cl)cc1 (stereo unspecified)	3.0%	-28.8%[46.1 µM]	?	?	11.5%	-11.7%
COC(=O)C1=CO[C@@H](C)[C@H]2CN3CCc4c([nH]c5ccccc45)[C@@H]3C[C@H]12	-16.2%	/	-67.7*	/	-16.2%	?

Source: PubChem BioAssay
